Source: PubChem BioAssay AID1030 (National Center for Advancing Translational Sciences (NCATS), 2008)
“And” between values parts separate entries of the source, which are not always exact repeats. Equal entries are not always repeated. Among all 220,000 compounds or so, about 16,000 (7.3%) were called active. Roughly 25% stayed inconclusive and do not appear here. The call rests on the fitted dose curve; in most records, active means well fitted inhibition curve with a large enough effect (not every such curve was filed as active); inconclusive means small, poorly fitted or top-dose-only effect, or another doubt; inactive means no such curve, though single readings can be large or run the other way. This excerpt belongs to a sample that is enriched for actives. More than one record can exist for a structure, and the calls need not agree.

molecular target: Aldehyde dehydrogenase 1A1 (Homo sapiens) (UniProt P00352); assay: qHTS Assay for Inhibitors of Aldehyde Dehydrogenase 1 (ALDH1A1); settings: Purified ALDH1A1, NADH fluorescence, propionaldehyde substrate; series mostly up to 75.3 µM; activity, negative = inhibition: at the top concentration;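 on activity, negative = inhibition: plate controls were no enzyme wells and a reference inhibitor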
Potency means the concentration at half of the fitted maximal effect.

Aldehyde dehydrogenase 1A1 (Homo sapiens), sequence (P00352 whole entry, looked up): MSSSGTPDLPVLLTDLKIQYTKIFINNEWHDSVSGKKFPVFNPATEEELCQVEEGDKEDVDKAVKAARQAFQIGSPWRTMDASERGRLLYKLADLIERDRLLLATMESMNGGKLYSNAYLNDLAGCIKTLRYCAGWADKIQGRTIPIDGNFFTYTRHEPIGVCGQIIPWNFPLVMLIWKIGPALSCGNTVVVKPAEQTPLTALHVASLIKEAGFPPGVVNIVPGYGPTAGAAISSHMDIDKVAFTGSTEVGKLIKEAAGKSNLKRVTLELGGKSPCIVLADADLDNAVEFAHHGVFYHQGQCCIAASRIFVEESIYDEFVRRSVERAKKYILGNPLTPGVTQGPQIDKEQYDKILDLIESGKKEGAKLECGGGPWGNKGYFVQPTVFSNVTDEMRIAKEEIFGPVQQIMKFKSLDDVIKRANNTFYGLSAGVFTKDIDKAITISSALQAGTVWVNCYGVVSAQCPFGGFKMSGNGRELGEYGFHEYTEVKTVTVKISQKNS

Row | SMILES | Potency | activity, negative = inhibition
1 | COc1ccccc1-n1nnnc1S(=O)(=O)Cc1ccc(Cl)cc1 | 2.51 µM (active) | –
2 | COc1ccc(CN(C)C(=S)Nc2ccc(Cl)cc2Cl)cc1 | – | 5.98% (inactive)
3 | COC(=O)CCCC1=CC2=CC(=O)C(C)(OC(=O)c3cccs3)C(=O)C2=CN1CC1CC1 (configuration not stated) | – | -4.48% [at 13.5 µM] (inactive)
4 | CCc1cc(C(=O)c2ccc(OC)cc2)c(NC(=O)CN2CCN(C)CC2)s1 | – | 1.85% (inactive)
5 | COc1ccc(N2CCN(C(=O)CSc3nc4cc(OC)c(OC)cc4cc3C#N)CC2)cc1 | 14.1 µM (active) | –
6 | COc1ccc(CCc2nnc(CCC(=O)NCc3cnn(-c4ccccc4C)c3)o2)cc1 | – | -13.3% (inactive)
7 | CCOC(=O)CNC(=O)N1c2ccccc2Sc2ccccc21 | – | 8.51% (inactive)
8 | COc1cccc2c1OCC(CN1CCN(C3CCCCC3)C(CCO)C1)=C2 (configuration not stated) | – | -1.04% (inactive)
9 | O=C(CSCc1ccc(Cl)cc1)N1CCN(Cc2ccc3c(c2)OCO3)CC1 | – | -12.3% (inactive)
10 | CN(C)S(=O)(=O)c1ccc2oc(SCC(=O)Nc3ccccc3F)nc2c1 | – | 10.5% (inactive)
11 | Cc1ccc(SCC(=O)NC(=O)NCc2ccco2)c(C)c1 | 22.4 µM (active) | –
12 | COc1cc(CCC(=O)OCC(=O)Nc2cccc(S(N)(=O)=O)c2)cc(OC)c1OC | – | -5.58% (inactive)
13 | COc1ccccc1N1CCN(c2ccc([N+](=O)[O-])nc2)CC1 | – | -3.73% (inactive)
14 | Cn1c(=O)c2c(nc(SCC(=O)Nc3ccccc3N3CCCCC3)n2C)n(C)c1=O | – | -12.6% (inactive)
15 | CC1=C(C(=O)N(C)C)C(c2ccccc2OC(F)F)NC(=O)N1 (configuration not stated) | – | 0.853% (inactive)
16 | CC(C)(C)C(=O)N(Cc1ccccc1)c1ccccn1 | – | -3.2% (inactive)
17 | COc1ccc(NC(=S)NCCN2CCC(C)CC2)cc1 | – | 0.486% (inactive)
18 | O=C(CCN1C(=O)COc2ccccc21)NCCCN1CCN(c2ccc(F)cc2)CC1 | – | 8.59% (inactive)
19 | C#CCOCCOCCOCCNc1nc(N2CCN(C(=O)[C@H](Cc3ccc(O)cc3)n3cc(C(N)CC(C)C)nn3)CC2)nc(N2CCN(C(=O)[C@H](CCC(=O)O)n3cc(C(N)[C@H](C)CC)nn3)CC2)n1 (some centres not stated) | – | 6.03% (inactive)
20 | Cc1ccc(OCC(=O)Nc2ccc(S(=O)(=O)Nc3ccccn3)cc2)cc1 | – | -0.623% (inactive)
21 | CC1=C(C)CC2C(=O)N(c3cccc4ccccc34)C(=O)C2C1 (configuration not stated) | 12.6 µM (active) | –
22 | COc1ccc(CC(N)C(=O)NC2C(O)[C@H](n3cnc4c(N(C)C)ncnc43)O[C@@H]2CO)cc1 (some centres not stated) | – | 2.23% (inactive)

Row | SMILES | Potency | activity, negative = inhibition
23 | CCN(CC)CCN1C(=O)C(=O)/C(=C(/O)c2ccc(OC)c(OC)c2)C1c1ccccn1 (configuration not stated) | 28.2 µM (active) | –
24 | COc1cc(/C=N/NC(=S)Nc2cccnc2)cc(OC)c1O | – | -4.07% (inactive)
25 | CSc1ccc(CN(C)CC(=O)NCc2ccc(F)cc2)cc1 | – | -7.51% (inactive)
26 | COC(=O)C1=C(C)N(c2ccc(C)cc2)/C(=C/c2ccc(O)cc2)C1=O | – | 1.55% (inactive)
27 | CCCCOC(=O)Cn1c(=O)n(CC(=O)OCCCC)c2cc(C)ccc21 | – | -4.24% (inactive)
28 | COC(=O)c1c(C(=O)OC)c2n(c1C)CCS2 | – | 9.96% (inactive)
29 | COC(=O)[C@H](C)[C@H]1C[C@]1(C)[C@H](NC(=O)OCc1ccccc1)c1ccccc1 | inactive and 22.4 µM (active) | –
30 | COc1cc(NC(=O)COC(=O)c2cnc(C)cn2)c(C)cc1[N+](=O)[O-] | – | -4.73% (inactive)
31 | CC(=O)NCCn1c(SCC(=O)Nc2ccc(C)cc2)nc2ccccc2c1=O | – | 1.03% (inactive)
32 | COc1ccc(CN2CCCC(C(=O)c3ccc(Cl)cc3)C2)cc1Cn1cncn1 (configuration not stated) | – | 0.371% (inactive)
33 | COc1cc(CN2CCNC(=O)C2CC(=O)NCCc2ncccc2C)cc(OC)c1 (configuration not stated) | 23.8 µM (active) | –
34 | Nc1nnc(SCC(=O)Nc2ccc3nc(SCC(=O)Nc4ccccc4)sc3c2)s1 | – | -10.4% (inactive)
35 | N=C1C(c2nc3ccccc3[nH]2)=C(O)CN1NC(=O)c1c[nH]c2ccccc12 | – | 8.77% (inactive)
36 | Oc1ccc(-c2onc3ccc(Cl)cc23)cc1 | 11.2 µM (active) | –
37 | CC(=O)c1ccc(NC(=O)N[C@@H](Cc2ccccc2)C(=O)O)cc1 | – | 5% (inactive)
38 | Cc1ccn(CC(=O)N2N=C(C(F)F)CC2(O)C(F)F)n1 (configuration not stated) | – | 8.82% (inactive)
39 | O=C(Nc1cccc([N+](=O)[O-])c1)Nc1ccc(Cl)cn1 | – | 11.7% (inactive)
40 | CCOCCCNC(=O)C(=O)NCCCOCC | – | 8.26% (inactive)
41 | Cc1ccc(C(=O)N2CCCC(c3ccccc3)=N2)cc1 | – | -7.82% (inactive)
42 | COc1cc(N2C(=O)c3ccccc3C2=O)c(Cl)cc1C(=O)OCC(=O)N1CCOCC1 | – | -4.16% (inactive)
43 | Cc1ccccc1CS(=O)(=O)CC1(O)CCN(C(=O)c2cccc(C(F)(F)F)c2)CC1 | – | 8.45% (inactive)
44 | O=C(NCCc1ccccn1)c1cc(-c2ccc(Cl)cc2)nc2ccccc12 | – | 6.65% (inactive)

Row | SMILES | Potency | activity, negative = inhibition
45 | Cc1ccc(C(=O)NC(=S)Nc2ccc(N3CCOCC3)cc2)cc1 | 11.2 µM (active) | –
46 | CC(C)Oc1ccc(CCc2nnc(SCC(=O)O)n2-c2ccccc2)cc1 | – | -1.79% (inactive)
47 | COc1ccc([N+](=O)[O-])cc1C1NN=C(c2cccc3ccccc23)S1 (configuration not stated) | 10 µM (active) | –
48 | Cc1cccc2cc(CN(Cc3ccc4c(c3)OCO4)Cc3nnnn3C3CCCC3)c(=O)[nH]c12 | 11.2 µM (active) | –
49 | Cn1c2c(c(=O)n(C)c1=O)[C@@H]1c3c(ccc4ccccc34)OC[C@@H]1CO2 | – | 26.5% (inactive)
50 | Cc1cccc(C(=O)Nc2ccc3c(c2)C(=O)N(CC(C)C)C3=O)c1 | 2.82 µM (active) | –
51 | COc1ccc(CC(=O)N[C@@H](CCSC)c2nc3ccccc3[nH]2)cc1 | 8.91 µM (active) | –
52 | C(=N\N1CCN(c2ccccn2)CC1)/C1=C(N2CCOCC2)C(=C/c2ccccc2)/CC1 | 8.91 µM (active) | –
53 | CC(=O)NCCc1nc2cc(NC(=O)c3ccccc3)ccc2n1C | – | -1.52% (inactive)
54 | O=C(COc1ccc(NC(=O)c2ccccc2[N+](=O)[O-])cc1)c1ccc(F)cc1 | – | 9.17% (inactive)
55 | COc1cccc(CNC(=O)CCC2CCCN(Cc3ccc(OC(F)F)cc3)C2)c1 (configuration not stated) | – | 8.18% (inactive)
56 | O=C(N/N=C1\CCSC1)c1cc(Cl)ccc1O | – | 5.93% (inactive)
57 | O=C(CCc1ccccc1)NCCc1cccs1 | – | 2.95% (inactive)
58 | O=C(Nc1ccccc1C(=O)N1CCCCCC1)c1ccccc1Cl | – | 0.473% (inactive)
59 | O=C(NCc1ccccc1)C1=C[C@H](C2CC2)C[C@H](OCc2ccc(CO)cc2)O1 | – | -12.3% (inactive)
60 | Cc1cccc(NC(=S)Nc2ccc(Br)cc2)c1 | – | -3.49% (inactive)
61 | O=C(NCCCN1CCOCC1)c1ccc([N+](=O)[O-])cc1[N+](=O)[O-] | – | 2.46% (inactive)
62 | N#Cc1ncc(C(F)(F)F)cc1Oc1cccnc1 | – | 10.8% (inactive)
63 | Cc1ccc(Nc2cc(=O)n(C3CCCCC3)c(=O)[nH]2)cc1C | 1 µM (active) | –
64 | CC(C)n1c(=O)[nH]c2cc(C(=O)Nc3ccccc3)ccc21 | – | 6.98% (inactive)
65 | O=C(CCC(=O)OCc1ccc(Cl)cc1)Nc1ccccc1 | – | -1.17% (inactive)
66 | COc1ccc2c(c1)CCC/C2=N\OC(=O)c1ccccc1F | – | -20.5% (inactive)

Row | SMILES | Potency | activity, negative = inhibition
67 | CC(C)CC(=O)NC(=S)Nc1ccc(F)cc1F | – | -6.05% (inactive)
68 | COC(=O)C(C)C1Sc2ccccc2NC1=O (configuration not stated) | – | -1.81% (inactive)
69 | CCOC(=O)Cn1c(=O)oc2cc(S(=O)(=O)NCC3CCCO3)ccc21 (configuration not stated) | – | 1.27% (inactive)
70 | COc1ccc(C2CC(c3cccs3)=NN2C(=O)CSc2nncs2)cc1OC (configuration not stated) | – | -3.31% (inactive)
71 | CC(=O)Nc1ccc(NC(=O)CSc2nnc(COc3ccccc3C)n2CC2CCCO2)cc1 (configuration not stated) | 10 µM (active) | –
72 | C=CCSC1=C(C#N)C(c2cc(Br)c(O)c(OC)c2)CC(=O)N1 (configuration not stated) | 25.1 µM (active) | –
73 | CCn1c2ccccc2c2cc(NC(=S)N3CCOCC3)ccc21 | – | -0.0483% (inactive)
74 | CCn1nc(C)c(CN2CCN(Cc3ccc(OC)c(C)c3C)C(CCO)C2)c1C (configuration not stated) | – | -0.693% (inactive)
75 | C/C(=N/N1CCN(Cc2cccc3ccccc23)CC1)c1cccnc1 | – | -6.86% (inactive)
76 | COCCCNC(=S)N1CCCC(c2nc3cc(C)c(C)cc3[nH]2)C1 (configuration not stated) | – | -2.51% (inactive)
77 | N/C(=N\OC(=O)Nc1ccc(Cl)c(Cl)c1)c1ncc(C(F)(F)F)cc1Cl | 25.1 µM (active) | –
78 | O=C(/C=C/NNC(=O)c1cccc(Br)c1)c1ccccc1 | 2.82 µM (active) | –
79 | S=c1ccc2ccccc2[nH]1 | 25.1 µM (active) | –
80 | CCC(CC)C(=O)N1CC(=O)Nc2ccc(Br)cc2C1c1ccccc1 (configuration not stated) | – | 0.759% (inactive)
81 | O=C(c1ccc(Cl)cc1)N1N=C(c2ccccn2)CC1(O)C(F)(F)F (configuration not stated) | – | 0.0342% (inactive)
82 | CCOC(=O)C1CCCN(C(=O)/C=C/c2ccc(OC)cc2)C1 (configuration not stated) | 22.4 µM (active) | –
83 | COc1ccc(CNC(=O)CCCn2nc(C)c([N+](=O)[O-])c2C)cc1 | 12.6 µM (active) | –
84 | COc1ccc(-c2nn(-c3ccccc3)cc2CN2CCCO2)c(F)c1 | – | -7.57% (inactive)
85 | CCNC(=O)c1ccc(OCC(=O)Nc2ccc(F)cc2)c(OC)c1 | – | 2.14% (inactive)
86 | O=C(Nc1ccc2c(c1)OCCO2)c1ccncc1 | – | -9.21% (inactive)
87 | NC(N)=Nc1nc2ccc(Br)cc2c(=O)[nH]1 | – | 11.2% (inactive)
88 | Cc1ccc2nc(C)cc(N/N=C/c3ccc(F)cc3)c2c1 | – | -1.46% (inactive)

Row | SMILES | Potency | activity, negative = inhibition
89 | O=C1CCC/C(=N\NC(=O)NC2CCCCC2)C1 | – | 2.09% (inactive)
90 | CCC(C)(C)NC(=O)CN(C(=O)CCC(=O)Nc1cc(C)ccn1)c1ccc2c(c1)OCCO2 | – | 2.32% (inactive)
91 | C/C=C/C=C/C(=O)OCC(=O)Nc1ccc(Cl)cc1 | – | -2.76% (inactive)
92 | CCOC(=O)c1ccc(COC(=O)c2cc(=O)[nH]c3ccccc23)o1 | – | -5.02% (inactive)
93 | CCCCn1c(N)c(N(CC)C(=O)/C=C/c2ccco2)c(=O)[nH]c1=O | – | -2.37% (inactive)
94 | COC(=O)c1cc(NC(=O)c2nn(C)c(=O)c3ccccc23)cc(C(=O)OC)c1 | – | -2.63% (inactive)
95 | CN1CC(c2ccccc2)C2(COc3ccccc3C2=O)C12C(=O)Nc1ccccc12 (configuration not stated) | 7.94 µM (active) | –
96 | CCOC(=O)C1=C(C)NC(=O)N(C(C)=O)C1c1ccc(Cl)cc1 (configuration not stated) | – | -0.324% (inactive)
97 | CC(C)NC(=S)NN=C1CCCCCCCCCCC1 | – | -4.75% (inactive)
98 | Cc1ccccc1NC(=O)Nc1ccccc1N1CCCCC1 | – | 3.48% (inactive)
99 | Cc1ccc(-c2csc(-c3cc(C)on3)n2)cc1 | – | 2.55% (inactive)
100 | CCOC(=O)N1CCN(Cc2nc(N)nc(Nc3ccc(C)cc3)n2)CC1 | – | -7.53% (inactive)
101 | CC1CN(S(=O)(=O)c2ccc(C(=O)NN3CCN(C)CC3)cc2)CC(C)O1 (configuration not stated) | – | 3.74% (inactive)
102 | CC1(C)C(c2cccs2)=[N+]([O-])C2(CCCCC2=O)N1O (configuration not stated) | 22.4 µM (active) | –
103 | O=C(Cn1nnc2ccccc2c1=O)NCc1ccc(Cl)cc1 | – | 0.87% (inactive)
104 | COc1ccc(CC(=O)NCc2nnc(SCC(=O)Nc3nccs3)n2C)cc1 | – | -7.51% (inactive)
105 | N#Cc1c(NC(=O)CCCl)sc2c1CCCCC2 | – | -5.19% (inactive)
106 | CCCCC/C=C\C/C=C\C/C=C\CCCCCCC(N)=O | – | 1.39% (inactive)
107 | O=C(CC(O)(C(F)(F)F)C(F)(F)F)Nc1ccc(Cl)c(Cl)c1 | – | -4.42% (inactive)
